Consider 15 molecules from article PMC8222333, “AsCas12a ultra nuclease facilitates the rapid generation of therapeutic cell medicines”.

What all share (assay): Spec-seq (native PAGE EMSA with sequencing of bound and unbound); 25 mM Tris-HCl pH 7.4, 150 mM KCl, 5 mM MgCl2, 10% glycerol, 1 mM DTT, 40 ng/uL salmon sperm DNA; 400 nM Cas12a, 480 nM crRNA, 50 nM library, 37 C 1 h; native PAGE at room temperature; high values mean tight binding
What all share (conditions): protein: recombinant
A general note: Mobility shift assays separate free from complexed probe on a gel.

The target in assay [1] is dAsCas12a E174R (Acidaminococcus sp., UniProt U2UMQ6 1-1307, E174R;D908A;E993A;D1235A).
For assay [2], the target named is dAsCas12a S542R (Acidaminococcus sp., UniProt U2UMQ6 1-1307, S542R;D908A;E993A;D1235A).
For assay [3], the target named is d-enCas12a (Acidaminococcus sp., UniProt U2UMQ6 1-1307, E174R;S542R;K548R;D908A;E993A;D1235A).
Assay [4] addresses d-enCas12a-Ultra (Acidaminococcus sp., UniProt U2UMQ6 1-1307, E174R;S542R;K548R;M537R;F870L;D908A;E993A;D1235A).
Assay [5] has as its target dAsCas12a K548R (Acidaminococcus sp., UniProt U2UMQ6 1-1307, K548R;D908A;E993A;D1235A).

Positions count from the first letter of the chain named.

B1: AAAT (dsDNA)
DNA 1: GCTATCTAGTGCTCAGTACGCACTGAAATAGGAAACTTCTGGCAGGACCAGGTCATGAGATCGGAAGAGCACACGTCTGAACTCCAGTCA
DNA 2: TGACTGGAGTTCAGACGTGTGCTCTTCCGATCTCATGACCTGGTCCTGCCAGAAGTTTCCTATTTCAGTGCGTACTGAGCACTAGATAGC
RNA: AAUUUCUACUCUUGUAGAUAGGAAACUUCUGGCAGGACC
For B1, the binding signal in assay [1] was -8.92 lnKA; in assay [2], -8.45 lnKA; in assay [3], -5.69 lnKA; in assay [4], -3.07 lnKA.

B2: ACCT (dsDNA)
DNA 1: B1 DNA 1 with A27C, A28C
DNA 2: B1 DNA 2 with T63G, T64G
RNA: B1 RNA
As for B2, the binding signal in assay [1] was -8.9 lnKA; in assay [2], -7.8 lnKA; in assay [3], -5.41 lnKA; in assay [4] it was -2.23 lnKA.

B3: AATG (dsDNA)
DNA 1: B1 DNA 1 with A28T, T29G
DNA 2: B1 DNA 2 with A62C, T63A
RNA: B1 RNA
As to B3, the binding signal is -8.3 lnKA in assay [1], -8.21 lnKA in assay [2], -3.79 lnKA in assay [3] and -1.81 lnKA in assay [4].

B4: CATG (dsDNA)
DNA 1: B1 DNA 1 with A26C, A28T, T29G
DNA 2: B1 DNA 2 with A62C, T63A, T65G
RNA: B1 RNA
In the case of B4, the binding signal was -8.38 lnKA in assay [1], -8.49 lnKA in assay [2], -4.73 lnKA in assay [3] and -2.28 lnKA in assay [4].

B5: ACAT (dsDNA)
DNA 1: B1 DNA 1 with A27C
DNA 2: B1 DNA 2 with T64G
RNA: B1 RNA
On to B5, for which the binding signal in assay [1] is -8.97 lnKA; in assay [2], -8.62 lnKA; in assay [3] it was -5.81 lnKA; in assay [4] it was -3.49 lnKA.

B6: CATC (dsDNA)
DNA 1: B1 DNA 1 with A26C, A28T, T29C
DNA 2: B1 DNA 2 with A62G, T63A, T65G
RNA: B1 RNA
As for B6, the binding signal in assay [1] was -8.78 lnKA; in assay [2] it was -8.13 lnKA; in assay [5], -8.88 lnKA; in assay [3] it was -3.35 lnKA; in assay [4] it was -1.16 lnKA.

B7: ACCA (dsDNA)
DNA 1: B1 DNA 1 with A27C, A28C, T29A
DNA 2: B1 DNA 2 with A62T, T63G, T64G
RNA: B1 RNA
For the molecule B7, the binding signal is -8.92 lnKA in assay [1], -6.94 lnKA in assay [2], -4.21 lnKA in assay [3] and -0.992 lnKA in assay [4].

B8: ATAG (dsDNA)
DNA 1: B1 DNA 1 with A27T, T29G
DNA 2: B1 DNA 2 with A62C, T64A
RNA: B1 RNA
As to B8, the binding signal in assay [1] was -8.88 lnKA; in assay [2] it was -8.31 lnKA; in assay [3], -5.6 lnKA; in assay [4], -3.31 lnKA.

B9: AGGG (dsDNA)
DNA 1: B1 DNA 1 with A27G, A28G, T29G
DNA 2: B1 DNA 2 with A62C, T63C, T64C
RNA: B1 RNA
With B9, the binding signal in assay [1] is -8.84 lnKA; in assay [2], -8.44 lnKA; in assay [3] it was -5.86 lnKA; in assay [4] it was -3.51 lnKA.

B10: ATCA (dsDNA)
DNA 1: B1 DNA 1 with A27T, A28C, T29A
DNA 2: B1 DNA 2 with A62T, T63G, T64A
RNA: B1 RNA
As to B10, the binding signal in assay [1] is -8.4 lnKA; in assay [2] it was -5.58 lnKA; in assay [3], -1.74 lnKA; in assay [4] it was -0.402 lnKA.

B11: ATGC (dsDNA)
DNA 1: B1 DNA 1 with A27T, A28G, T29C
DNA 2: B1 DNA 2 with A62G, T63C, T64A
RNA: B1 RNA
With B11, the binding signal in assay [1] was -8.95 lnKA; in assay [2], -8.32 lnKA; in assay [3], -5.32 lnKA; in assay [4], -2.52 lnKA.

B12: CACT (dsDNA)
DNA 1: B1 DNA 1 with A26C, A28C
DNA 2: B1 DNA 2 with T63G, T65G
RNA: B1 RNA
Consider B12, for which the binding signal is -8.98 lnKA in assay [1], -8.41 lnKA in assay [2], -4.47 lnKA in assay [3] and -1.3 lnKA in assay [4].

B13: ATAT (dsDNA)
DNA 1: B1 DNA 1 with A27T
DNA 2: B1 DNA 2 with T64A
RNA: B1 RNA
For the molecule B13, the binding signal was -8.59 lnKA in assay [1], -8.38 lnKA in assay [2], -5.63 lnKA in assay [3] and -3.33 lnKA in assay [4].

B14: ATCT (dsDNA)
DNA 1: B1 DNA 1 with A27T, A28C
DNA 2: B1 DNA 2 with T63G, T64A
RNA: B1 RNA
For B14, the binding signal was -8.78 lnKA in assay [1], -7.09 lnKA in assay [2], -3.06 lnKA in assay [3] and -0.664 lnKA in assay [4].

B15: CATA (dsDNA)
DNA 1: B1 DNA 1 with A26C, A28T, T29A
DNA 2: B1 DNA 2 with A62T, T63A, T65G
RNA: B1 RNA
As for B15, the binding signal was -7.55 lnKA in assay [1], -8.31 lnKA in assay [2], -2.95 lnKA in assay [3] and -0.95 lnKA in assay [4].
